Test systems include NCI-H23 lung; NCI-H226 lung; NCI-H322M lung; HOP-62 NSCLC; NCI-H460 lung; HOP-92 NSCLC; NCI-H522 lung; A549/ATCC NSCLC; 786-0 renal; COLO 205 colon; DU-145 prostate; K-562 leukemia; MALME-3M melanoma; MDA-MB-231 breast; RXF 393 renal; SF-268 CNS; SF-295 CNS; SF-539 CNS; UACC-257 melanoma; M14 melanoma.
Experiment in all cases: NCI-60 one-dose screen, 48 h (100 = growth as untreated, 0 = no growth, -100 = all killed)
What all share (settings): 10 µM unless noted

The panel holds about 83,000 compounds, 20% with a hit somewhere; the sample as a whole holds those more often.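 How to read the values: 0–100, growth inhibition (40 = 60% inhibited); 0, no net growth; -100 to 0, cell death (-40 = 40% of starting cells died; -100 = all dead).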 Values without a mark were called inactive. Calls of active or inactive are those of the source. The calls were made as follows: active = growth percent below 10; inactive = the rest.

As for `C=C(C)[C@@H]1CC[C@]2(C(=O)NC3CCCCC3)CC[C@]3(C)[C@H](CC[C@@H]4[C@@]5(C)CC[C@H](N)C(C)(C)[C@@H]5CC[C@]43C)[C@@H]12`, the growth in the assay with NCI-H23 lung is 106%; in the assay with NCI-H226 lung, 94.2%; with NCI-H322M lung, 108%; in the assay on HOP-62 NSCLC it was 104%; in the assay with NCI-H460 lung it was 98.7%; in the assay with HOP-92 NSCLC it was 73.1%. Besides, the growth with NCI-H522 lung is 93.2%; in the assay on A549/ATCC NSCLC, 91.9%; in the assay on 786-0 renal it was 84.6%; in the assay with COLO 205 colon, 52.9%; with DU-145 prostate, 105%; with K-562 leukemia, -34.7% (active). Further, the growth in the assay on MALME-3M melanoma is 95.3%; in the assay on MDA-MB-231 breast it was 108%; with RXF 393 renal, 93.7%; in the assay with SF-268 CNS, 91.6%; in the assay on SF-295 CNS it was 103%; in the assay on SF-539 CNS, 98.5%. Besides, the growth in the assay on UACC-257 melanoma was 105%; with M14 melanoma it was 103%.
With `CC1=C(C)C(=O)C(Nc2ccc(C)c(C)c2)=C(Br)C1=O`, the growth is 76.9% in the assay on NCI-H23 lung; 89.6% with NCI-H226 lung; 102% in the assay with NCI-H322M lung; 104% in the assay on HOP-62 NSCLC; 99.6% in the assay on NCI-H460 lung; 3.51% (active) with HOP-92 NSCLC. The growth is 97.2% in the assay with NCI-H522 lung; 103% in the assay with A549/ATCC NSCLC; 105% in the assay on 786-0 renal; 116% in the assay on COLO 205 colon; 109% in the assay with DU-145 prostate; -2.41% (active) in the assay with K-562 leukemia. Moreover, the growth in the assay on MALME-3M melanoma is 114%; with MDA-MB-231 breast it was 65.1%; in the assay on RXF 393 renal, 87.9%; in the assay on SF-268 CNS, 98.4%; with SF-295 CNS, 92.9%; in the assay with SF-539 CNS, 98.9%. The growth is 98.5% with UACC-257 melanoma and 96.5% in the assay with M14 melanoma.
Regarding `COc1ccc(CC(C)=C(c2ccc(OCCN3CCCC3)cc2)c2ccc(OCCN3CCCC3)cc2)cc1`, the growth with NCI-H23 lung is -82.4% (active); in the assay with NCI-H226 lung, -69.2% (active); in the assay on NCI-H322M lung, -75.7% (active); in the assay on HOP-62 NSCLC it was -66% (active); in the assay with NCI-H460 lung, -62.3% (active); with HOP-92 NSCLC, -82.4% (active). Further, the growth is -86% (active) with NCI-H522 lung; -68.2% (active) in the assay with A549/ATCC NSCLC; -79.3% (active) in the assay with 786-0 renal; -61% (active) in the assay on COLO 205 colon; -88.6% (active) in the assay on DU-145 prostate; 1.41% (active) in the assay on K-562 leukemia. Further, the growth was -82.9% (active) with MALME-3M melanoma; -83.9% (active) in the assay with MDA-MB-231 breast; -95.3% (active) in the assay on RXF 393 renal; -64.4% (active) in the assay with SF-268 CNS; -87.7% (active) in the assay on SF-295 CNS; -90.1% (active) in the assay on SF-539 CNS. Moreover, the growth in the assay on UACC-257 melanoma is -86.6% (active); in the assay with M14 melanoma, -87.5% (active).
Consider `O=S(=O)(NCCCNc1nccc(-c2[nH]c(-c3ccccc3)nc2-c2ccc(F)c(O)c2)n1)c1cccc2ccccc12`, for which the growth in the assay on NCI-H23 lung is 64.9%; in the assay with NCI-H226 lung it was 68%; with NCI-H322M lung it was 98.2%; in the assay with HOP-62 NSCLC it was 76.8%; in the assay on NCI-H460 lung, 35.5%; in the assay on HOP-92 NSCLC, 32.6%. Moreover, the growth in the assay with NCI-H522 lung was 64%; in the assay with A549/ATCC NSCLC, 52.4%; in the assay with 786-0 renal it was 59.8%; in the assay on COLO 205 colon, 111%; in the assay on DU-145 prostate it was 61.5%; in the assay with K-562 leukemia, 23.3%. Also, the growth in the assay with MALME-3M melanoma is 32.8%; in the assay with MDA-MB-231 breast, 77.2%; in the assay on RXF 393 renal, 75.4%; with SF-268 CNS it was 75.3%; in the assay with SF-295 CNS it was 45.7%; with SF-539 CNS, 93.7%. In addition, the growth was 44.1% in the assay on UACC-257 melanoma and 29.4% with M14 melanoma.
Take `C#CCN(C)CCCOc1ccc(NC(=O)CCCCCCCCC(=O)NO)cc1Cl`: the growth was 54.2% in the assay with NCI-H23 lung; 73.2% in the assay on NCI-H226 lung; 92.2% with NCI-H322M lung; 77.6% with HOP-62 NSCLC; 81.8% with NCI-H460 lung; 64.8% in the assay on HOP-92 NSCLC. Besides, the growth with NCI-H522 lung is 51.9%; in the assay on A549/ATCC NSCLC, 72.9%; in the assay with 786-0 renal, 87.9%; with COLO 205 colon, 76.1%; in the assay with DU-145 prostate, 81.7%; in the assay on K-562 leukemia, 40.7%. Moreover, the growth in the assay on MALME-3M melanoma is 45.9%; with MDA-MB-231 breast, 89.5%; in the assay on RXF 393 renal, 37.3%; in the assay on SF-268 CNS, 97.8%; in the assay with SF-295 CNS, 50.2%; in the assay on SF-539 CNS, 74.5%. The growth in the assay with UACC-257 melanoma was 42.8%; with M14 melanoma it was 72.9%.
`CCCCCc1ccc(S(=O)(=O)Nc2cc(-c3csc(N)n3)ccc2OC)cc1`: the growth was 88.7% in the assay with NCI-H23 lung; 80% in the assay with NCI-H226 lung; 103% in the assay with NCI-H322M lung; 108% in the assay with HOP-62 NSCLC; 99.5% in the assay on NCI-H460 lung; 97.3% in the assay with HOP-92 NSCLC. Also, the growth with NCI-H522 lung was 84.9%; with A549/ATCC NSCLC it was 88%; in the assay on 786-0 renal, 99.1%; in the assay with COLO 205 colon it was 117%; in the assay on DU-145 prostate, 107%; with K-562 leukemia, 83.9%. Further, the growth in the assay with MALME-3M melanoma is 96.1%; in the assay on MDA-MB-231 breast, 92%; with RXF 393 renal, 99.7%; in the assay on SF-268 CNS it was 94.7%; with SF-295 CNS, 84.8%; in the assay with SF-539 CNS, 89.7%. Besides, the figures for the growth in the assay on UACC-257 melanoma and in the assay with M14 melanoma were 107% and 103%, respectively.
For `C/C(=N\NC(=O)/C=C/CC(=O)O)c1nnn(-c2ccc([N+](=O)[O-])cc2)c1C`, the growth in the assay on NCI-H23 lung is 97.8%; in the assay with NCI-H226 lung it was 96.9%; in the assay on NCI-H322M lung it was 99.1%; in the assay with HOP-62 NSCLC, 104%; in the assay with NCI-H460 lung it was 111%; with HOP-92 NSCLC, 74.3%. The growth is 98.6% in the assay on NCI-H522 lung; 102% in the assay with A549/ATCC NSCLC; 101% with 786-0 renal; 108% in the assay with COLO 205 colon; 104% in the assay on DU-145 prostate; 103% with K-562 leukemia. Moreover, the growth in the assay with MALME-3M melanoma was 97.9%; in the assay with MDA-MB-231 breast it was 104%; in the assay on RXF 393 renal, 106%; in the assay on SF-268 CNS it was 96.9%; with SF-295 CNS it was 97%; in the assay on SF-539 CNS, 100%. Besides, the growth in the assay with UACC-257 melanoma was 105%; in the assay with M14 melanoma, 103%.

The values are drawn from PubChem BioAssay (NCI).
